Bioassay records: PubChem BioAssay, several laboratories
The list is not random: actives were taken first. Their share in the collection is about 1.5%.
IDE inh: human IDE inhibitors in live cells, primary screen, fluorescence polarization, HEK cells, FAbetaB substrate | Insulin-degrading enzyme (Homo sapiens), P14735 | FAbetaB cleavage | inhibition, % at 5.59 µM | 320,000 tested, 0.41% active;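 active = percent inhibition above the average of all tested compounds plus 3 SD, set per screening campaign, cut at about 16% in these data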;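 also: IDE supplied by intact live HEK cells; FP after avidin binding of uncleaved biotin substrate so inhibition keeps polarization high; 0% = DMSO wells and 100% = 60 µM reference IDE inhibitor Ii1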
Target sequence (P14735 whole entry, looked up): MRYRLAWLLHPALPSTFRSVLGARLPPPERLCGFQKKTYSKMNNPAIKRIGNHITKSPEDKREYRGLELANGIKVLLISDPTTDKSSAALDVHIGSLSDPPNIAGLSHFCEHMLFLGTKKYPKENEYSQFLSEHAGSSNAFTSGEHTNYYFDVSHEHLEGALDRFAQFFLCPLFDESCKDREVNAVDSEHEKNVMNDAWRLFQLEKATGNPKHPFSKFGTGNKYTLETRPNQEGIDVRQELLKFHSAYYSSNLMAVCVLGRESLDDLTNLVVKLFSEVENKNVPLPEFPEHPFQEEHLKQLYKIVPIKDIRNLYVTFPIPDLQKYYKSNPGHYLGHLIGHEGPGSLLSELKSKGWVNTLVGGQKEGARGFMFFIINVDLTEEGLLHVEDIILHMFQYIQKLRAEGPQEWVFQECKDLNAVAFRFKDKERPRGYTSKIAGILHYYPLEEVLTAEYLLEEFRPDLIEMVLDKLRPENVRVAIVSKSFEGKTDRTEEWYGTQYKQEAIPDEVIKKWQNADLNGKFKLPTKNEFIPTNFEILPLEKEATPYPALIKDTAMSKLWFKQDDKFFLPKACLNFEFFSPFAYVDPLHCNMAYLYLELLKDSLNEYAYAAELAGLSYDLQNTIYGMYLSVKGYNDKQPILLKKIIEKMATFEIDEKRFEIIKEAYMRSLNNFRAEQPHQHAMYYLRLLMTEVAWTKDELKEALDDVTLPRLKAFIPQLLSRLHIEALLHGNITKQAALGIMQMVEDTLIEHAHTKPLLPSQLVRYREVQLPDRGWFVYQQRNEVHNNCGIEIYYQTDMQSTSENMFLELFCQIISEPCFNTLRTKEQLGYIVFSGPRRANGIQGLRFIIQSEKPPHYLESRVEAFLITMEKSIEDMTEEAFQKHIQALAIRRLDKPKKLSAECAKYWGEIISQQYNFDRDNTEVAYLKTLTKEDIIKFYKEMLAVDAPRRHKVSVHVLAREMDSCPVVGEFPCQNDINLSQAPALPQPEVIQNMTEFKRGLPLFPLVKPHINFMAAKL
CRFBP-R2 agonist: agonists of CRF-BP/CRF-R2 complex, primary screen, cell-based, HEK293, calcium dye fluorescence, uHTS. CRF-binding protein / CRF receptor 2 complex (human). calcium dye fluorescence (FLIPR); percent of saturating CRF peptide response. activation, % at 13.2 µM. 350,000 tested, 0.46% active. AID 588473, 2011;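 active = activation of at least 50%, plus an integration ratio under a set limit after plate pattern correction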;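 also: plate controls were neutral control wells without compound for no effect and CRF at EC100 for full effect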
RTF Ca sens act: cardiac RTF calcium sensitivity activators, primary screen, biochemical, IANBD-TnC fluorescence, EC20 calcium; Troponin I, cardiac muscle (Homo sapiens) + Troponin T, cardiac muscle (Homo sapiens) + …; IANBD-labeled TnC RTF fluorescence at EC20 calcium; 0% EC20 calcium, 100% full calcium; activation, % at 7.2 µM; 340,000 tested, 0.24% active; AID 493008, 2010;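 active = activation above the mean over all tested compounds plus 3 SD, cut at about 30% in these data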;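 also: rise in fluorescence read as greater calcium sensitivity of cardiac thin filaments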
IDE cell activ: human IDE activators in live cells, primary screen, fluorescence polarization, HEK cells, FAbeta-B substrate. activation, % at 5.96 µM. FAbeta-B cleavage; 0% vehicle, 100% cell-free pure enzyme wells. Insulin-degrading enzyme (Homo sapiens), P14735. 340,000 tested, 0.073% active;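 active = activation above the mean of all tested compounds plus 3 SD, set per screening campaign, cut at about 17% in these data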
TPT1 inh: Candida albicans TPT1 enzyme inhibitors, primary screen, biochemical, fluorescence polarization; tRNA 2'-phosphotransferase TPT1 (Candida albicans SC5314); recombinant caTPT1, FP RNA substrate dephosphorylation; inhibition, % at 5 µM; 300,000 tested, 0.81% active;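 active = inhibition above the mean of all tested compounds plus 3 SD, set per screening campaign, cut at about 24% in these data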;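 also: plate controls were DMSO alone for no effect and ferristatin control at 100 nM for full effect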
Cardiac RTF inh: cardiac RTF calcium sensitivity inhibitors, primary screen, biochemical, IANBD-TnC fluorescence, EC70 calcium. 340,000 tested, 0.12% active. Troponin I, cardiac muscle (Homo sapiens) + Troponin T, cardiac muscle (Homo sapiens) + …. inhibition, % at 7.15 µM. IANBD-labeled cardiac RTF, Ca2+ fluorescence;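 active = inhibition above the mean inhibition of all tested compounds plus 3 SD, cut at about 17% in these data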;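 also: assay run at fixed EC70 calcium of 1.6 mM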
Numbers without * were called inactive; i = inactive; . = no result shown; + = active, no number.

SMILES	IDE inh	CRFBP-R2 agonist	RTF Ca sens act	IDE cell activ	TPT1 inh	Cardiac RTF inh
CC(C)NS(=O)(=O)c1ccc(NC(=O)C(C)Oc2ccc(C(=O)c3ccccc3)cc2)cc1 (stereo not given)	0	162*	2	3	0	-11
CCCc1cc(=O)[nH]c(-n2[nH]c3c(c2=O)CCCC3)n1	19*	0	-4	-1	17	-10
C/C(=C\C=C(C#N)C#N)c1cc(C#N)c(N)o1	.	64*	149*	-41	.	-195
O=C1C=CC(=O)c2c(O)c(CO)c(CO)c(O)c21	.	28	-32	3	.	36*
O=C1CCCN1CCCNS(=O)(=O)c1ccc(F)c(F)c1	-8	-1	0	1	-4	-6
CNC(=O)c1c(NC(=O)c2ccc(S(=O)(=O)N3CC(C)OC(C)C3)cc2)sc2c1CCN(C(C)C)C2 (stereo not given)	-5	14	2	0	8	-4
O=[N+]([O-])c1ccc2nc(CCCO)[nH]c2c1	-4	6	.	.	-7	.
O=C(CN1C(=O)NC2(CCCCCC2)C1=O)Nc1ccccc1[N+](=O)[O-]	2	0	-1	0	.	0
O=C(COC(=O)CSc1cc(Cl)ccc1Cl)NCc1ccc2c(c1)OCO2	3	52*	-2	3	2	0
COc1ccc(C(=O)c2sc(Nc3cccc(OC)c3)c(C(=O)Nc3cccc(C)c3C)c2N)cc1	5	121*	3	12	-4	0
O=c1oc2c3c4c(cc2s1)CCCN4CCC3	12	2	8	-5	-35	-17
COc1cccc2c1C(=O)c1c(O)c3c(c(O)c1C2=O)C[C@](O)(C(C)=O)C[C@H]3O[C@@H]1C[C@@H](N)[C@@H](O)[C@@H](C)O1	2	64*	184*	17	-171	-216
C=CCN(C(=O)c1csnn1)C(C(=O)NC1CCCC1)c1ccc(OC)cc1 (stereo not given)	-1	0	-8	2	0	1
CC1(C)CCc2cc(-c3ccnc(=S)[nH]3)ccc2O1	26*	-3	4	-25	2	-1
O=C(NCC(c1ccco1)N1CCCC1)c1ccc(Cl)cc1 (stereo not given)	-4	0	1	3	0	-12
Cc1nn(C)cc1/C=C1\SC(=S)NC1=O	-3	3	3	2	-1	-17
Cc1ccc(C(=O)/C=C/c2cn(CN3CCN(C)CC3)c3ccccc23)cc1	5	8	5	-5	12	-8
Cc1ccc(C2C(C#N)=C(N)SC(N)=C2C#N)cc1	.	39	41*	-9	.	-68
CCOC(=O)N1CCC(NC(=O)CC2C(=O)NCCN2Cc2ccccc2)CC1 (stereo not given)	5	3	-4	6	-2	4
CN(CC1CCOCC1)C(=O)CC1C(=O)NCCN1Cc1cccc(Oc2ccccc2)c1 (stereo not given)	-1	0	4	2	-11	4
COc1ccc2c(C)cc(SCC(=O)NC3CCCCC3)nc2c1	11	0	-3	4	.	4
O=C(NCCNC(=O)c1ccc(Cl)cc1Cl)c1cnccn1	0	-1	-7	-2	0	4
COc1ccc(C2=CC(c3ccc(OC)c(OC)c3)n3nnnc3N2)c(OC)c1 (stereo not given)	-2	88*	5	0	-13	-15
COc1ccc(S(=O)(=O)NCc2ccco2)cc1N(C)S(=O)(=O)c1ccccc1	-2	1	1	1	3	-1
CCNC(=O)N(CC)C[C@H]1N[C@@](Cc2ccccc2)(C(=O)OC)[C@H]2C(=O)N(C)C(=O)[C@@H]12	-6	1	2	3	.	-6
SMILES	IDE inh	CRFBP-R2 agonist	RTF Ca sens act	IDE cell activ	TPT1 inh	Cardiac RTF inh
COc1cc2c(cc1OC)C(c1c(Cl)cccc1Cl)NC(=O)C2 (stereo not given)	-3	52*	-2	3	-3	2
COC(=O)C(CCSC)NC(=O)C(NC(=O)C1CCC(C)CC1)C(C)C (stereo not given)	-1	1	1	-7	-6	-8
CCOC(=O)c1c(-c2ccccc2)csc1NC(=O)/C(C#N)=C\c1ccc(O)c(OC)c1	.	132*	40*	-74	.	-64
C=CCOc1ccc(C2C(C(=O)c3cccs3)=C(O)C(=O)N2c2nnc(C)s2)cc1 (stereo not given)	3	27	44*	2	-36	-43
O=C(c1ccco1)[C@@H]1[C@@H]2C(=O)N(c3ccccc3)C(=O)[C@@H]2C2c3ccccc3C=CN21 (stereo not given in full)	9	9	9	1	-25	-14
COc1ccc(-n2sc3ccccc3c2=O)cc1	.	6	.	.	.	.
O=C(c1ccc(N2CCCC2)c([N+](=O)[O-])c1)N1CCc2ccccc2C1	5	0	-17	-2	-5	-12
COc1ccc(/C=C2\OC(=O)c3c(OC)cccc32)cc1OC	2	-2	6	-1	-1	-19
Cc1cccc(NC(=O)C2CC2c2ccccc2)c1C (stereo not given)	-1	70*	0	6	0	-3
CCOC(=O)c1c(-c2ccc(C)cc2)csc1NC(=O)/C(C#N)=C/c1ccc(O)c(OC)c1	.	195*	49*	-143	.	-33
CCC1OC23CCCCC2C(C#N)(C(=N)O3)C1(C#N)C#N (stereo not given)	5	10	35*	7	-40	-40
N#C/C(=C(/O)c1cccc(F)c1)c1nc2ccccc2s1	2	51*	-3	3	1	-5
C=CCn1c(=O)/c(=C/c2cc(OC)c(OC)c(OC)c2)s/c1=C(/C#N)c1nc2ccccc2n1C	2	62*	37*	9	-12	1
O=C(COC(=O)c1ncc(Cl)c(Cl)c1Cl)Nc1cccnc1Cl	-4	-3	-12	5	0	12
CC(C)c1nnc(N2C(=O)C(O)=C(C(=O)c3cccs3)C2c2ccccc2)s1 (stereo not given)	.	196*	25	-8	.	-46
COc1ccc(C)cc1NC(=O)CC1COc2ccccc2O1 (stereo not given)	6	-4	67*	3	-3	-14
OCCNc1c2ccccc2nc2c(F)c(F)c(F)c(F)c12	3	69*	6	-4	-7	-29
